Compound activity as filed in PubChem.
D2 PAM-1: HTS Assay for Positive Allosteric Modulators of the Human D2 Dopamine Receptor: Primary Screen for Potentiators | D(2) dopamine receptor (Homo sapiens), P14416 | HEK293 T-REx D2, calcium flux, EC20 dopamine potentiation | potentiation, % at 10 µM | 340,000 compounds, 0.34% hits | AID 485347, 2010;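 active = potentiation over 3 SD above the plate norm, cut at about 30% in these data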
Target sequence (P14416 whole entry, looked up): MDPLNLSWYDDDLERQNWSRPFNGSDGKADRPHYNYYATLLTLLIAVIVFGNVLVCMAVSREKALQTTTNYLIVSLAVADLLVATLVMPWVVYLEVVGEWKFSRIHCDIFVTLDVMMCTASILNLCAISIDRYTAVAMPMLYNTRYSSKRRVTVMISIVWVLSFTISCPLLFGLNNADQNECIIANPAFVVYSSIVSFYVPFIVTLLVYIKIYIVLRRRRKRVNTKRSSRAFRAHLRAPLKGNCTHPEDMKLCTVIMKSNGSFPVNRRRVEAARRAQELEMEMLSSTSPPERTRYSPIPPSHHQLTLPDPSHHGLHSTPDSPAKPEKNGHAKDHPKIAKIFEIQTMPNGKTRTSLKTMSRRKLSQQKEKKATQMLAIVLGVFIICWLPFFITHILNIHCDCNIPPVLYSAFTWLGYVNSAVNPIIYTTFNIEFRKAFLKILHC
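Tetracycline-induced Hek293 Trex D2 cells, force-coupled to calcium, loaded with no-wash calcium dye. Compound added with 180 s kinetic read for agonism, then EC20 dopamine and a further 180 s read for potentiation.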
D2 ag-1: HTS Assay for Allosteric Agonists of the Human D2 Dopamine Receptor: Primary Screen for Agonists; activation, % at 2 µM; HEK293 T-REx D2 cells, calcium flux agonist mode; D(2) dopamine receptor (Homo sapiens), P14416; 340,000 compounds, 0.53% hits;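 active = activation over 3 SD above normal in the single-dose calcium agonist read, cut at about 30% in these data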
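Agonism is scored from calcium flux in a force-coupled, inducible HEK293 cell line expressing D2, read kinetically for 180 s after compound addition against dopamine controls.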
D2 antag: HTS Assay for Allosteric Antagonists of the Human D2 Dopamine Receptor: Primary Screen for Antagonists. D(2) dopamine receptor (Homo sapiens), P14416. HEK293 TREx D2 cells, calcium flux, dopamine EC80. inhibition, % at 10 µM. 340,000 compounds, 2% hits; in the data active = inhibition above about 30%; inactive = below that, where a call was filed
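Read-out: kinetic calcium fluorescence (1 cycle/s) in inducible HEK293 T-REx D2 cells after an EC80 dopamine addition that followed 180 s compound preincubation. Loss of the dopamine response indicates antagonism.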
D2 PAM-2: Beta-Arrestin HTS for Positive Allosteric Modulators of the Human D2 Dopamine Receptor: Potentiators. D(2) dopamine receptor (Homo sapiens), P14416. DiscoveRx D2 beta-arrestin cells, luminescence, 90 min; 100% = 57 uM dopamine signal. 360,000 compounds, 0.23% hits. potentiation, % (test concentration not listed). AID 624464, 2012; in the data active = potentiation above about 50%; inconclusive = mostly about 30% to 49%
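D2 cells co-treated with compound plus 50 nM dopamine (EC20) for 90 min at 37 deg C to detect potentiation. Beta-arrestin recruitment was read as enzyme-fragment luminescence after 1 h at ambient temperature. Full response was set by 57 uM dopamine.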
D2 ag-2: Beta-Arrestin HTS for Positive Allosteric Modulators of the Human D2 Dopamine Receptor: Agonists. D(2) dopamine receptor (Homo sapiens), P14416. DiscoveRx PathHunter D2 beta-arrestin, luminescence, 90 min; 100% = 57 uM dopamine signal. activation, % (no concentration beside the values). 360,000 compounds, 0.084% hits; in the data active = activation above about 40%; inconclusive = between about 15% and that limit
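Agonist mode: compounds alone added to overnight-plated D2 PathHunter cells for 90 min at 37 C, with 57 uM final dopamine (EC100) defining full response. Beta-arrestin recruitment detected by chemiluminescent reagent, read after 1 h at ambient temperature.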
Large screens that a line does not name were inactive. This is a sample that favours compounds with a hit; in the whole collection about 2.4% have one here.

N#Cc1c(-c2ccccc2)nc(SCc2cccc(Cl)c2)[nH]c1=O	D2 antag 30.4
COc1ccc(CCN(C)C2CCCN(C(=O)c3sccc3C)C2)cc1OC (stereo not drawn)	D2 antag 57.0
O=C(N/N=C/c1c(O)ccc2ccccc12)c1cccnc1	none
O=[N+]([O-])c1nn(-c2ccc3c(c2)OCCO3)n(O)c1=NC1CCCCC1	D2 PAM-2 117.7, D2 ag-2 inconclusive
COc1ccc(-c2cc(C(=O)Nc3c(C(=O)c4ccc(C)c(F)c4)oc4ccccc34)no2)cc1	none (no result: D2 antag, D2 PAM-2, D2 ag-2)
COc1ccccc1C(=O)Nc1ccnn1C1CCN(Cc2cc(C)c(C)cc2C)CC1	D2 antag 53
CC[C@H](C)[C@H](NC(=O)CNC(=O)COc1cc2c(c3oc(=O)cc(C)c13)CCC(C)(C)O2)C(=O)O	none
CCc1cc(=O)oc2c(CN3CCN(C)CC3)c(O)c(Cl)cc12	D2 PAM-1 35
Cc1oc(-c2ccc(Cl)cc2)nc1CSCC(=O)NC1CCN(Cc2ccccc2)CC1	D2 antag 56.4
Cc1c(N2C(=O)c3ccc4c5c(ccc(c35)C2=O)CC4)c(=O)n(-c2ccccc2)n1C	D2 PAM-2 60.6
Cc1sc2ncnc(N3CCN(CCOc4ccc(Cl)cc4)CC3)c2c1C	D2 antag 35.5
Cc1cc(C)n(-c2nc(C)c(C)c(=O)n2CC(=O)Nc2ccc([N+](=O)[O-])cc2)n1	none (no result: D2 antag, D2 PAM-2, D2 ag-2)
COc1ccc2[nH]c(C(=O)Nc3ccc(C)c(F)c3)cc2c1	none
Oc1ccc(N=Nc2ccccc2)cc1	D2 antag 33
CN1CCN(c2ccc(-c3nc(-c4ccccc4)no3)cc2[N+](=O)[O-])CC1	none (no result: D2 antag, D2 PAM-2, D2 ag-2)
CCC(C)[C@H](NC(=O)N1CCn2c1nc1ccccc12)C(=O)NCc1ccccc1 (stereo partly drawn)	D2 PAM-1 32
CC1CCN(CCCn2c(=S)[nH]c3ccccc3c2=O)CC1	none
Cc1ccc2oc(-c3ccc(Cl)c(NC(=O)c4cc5ccccc5o4)c3)nc2c1	none (no result: D2 antag, D2 PAM-2, D2 ag-2)
CC1CC(C)CN(C(=O)COC(=O)c2cccc([N+](=O)[O-])c2)C1 (stereo not drawn)	none
C1COC(NC(C2CC2)C2CC2)=N1	D2 antag 36.2
O=c1oc(-c2ccco2)nc2ccccc12	D2 antag 36
CCN(CC)S(=O)(=O)c1ccc2c(c1)N(CC(=O)NCc1ccccc1)C(=O)C1CCCCN21 (stereo not drawn)	none (no result: D2 antag, D2 PAM-2, D2 ag-2)
CC(OC(=O)c1cccs1)C(=O)NCc1cccs1 (stereo not drawn)	none
Cc1cc(O)ccc1NC(=O)CCN1C(=O)c2ccc([N+](=O)[O-])cc2C1=O	D2 PAM-2 73, D2 ag-2 inconclusive
CS(=O)(=O)N(CCc1ccccc1)CC(=O)N1CCN(Cc2ccc3c(c2)OCO3)CC1	D2 antag 44
Cn1c(=O)c2sccc2n2c(CCCC(=O)NCc3cccnc3)nnc12	none
O=[N+]([O-])c1cc(-c2n[nH]c(-c3ccccc3)n2)cc([N+](=O)[O-])c1	D2 PAM-2 53.2
CC(=O)N1CCN(c2ccc(NCc3ccc(C)s3)cc2)CC1	D2 antag 50, D2 ag-2 inconclusive
COc1cc(/C=N/NC(N)=O)ccc1OC(=O)c1cccs1	none
CCC1=C(OC(=O)N(CC)CC)N2C(=O)OC(=NCCOC)[C@]2(Cc2ccccc2)[C@H]2C1=CC[C@H]1C(=O)NC(=O)[C@H]12	D2 antag 52
CCCCNC(=O)CSc1cc(=O)n(C)c2ccccc12	D2 antag 35
CCc1nn2c(=O)cc(COC(=O)C(CC)c3ccccc3)nc2s1 (stereo not drawn)	none (no result: D2 antag, D2 PAM-2, D2 ag-2)
CCN(CC(N)=O)S(=O)(=O)c1ccc(F)cc1	none
Cc1cc(N2CCC(N(C)C3CCCC3)CC2)nc2cc(O)ccc12	D2 antag 48
CCCCCCCC(=O)Oc1ccc(C(=O)Nc2cc(C)on2)cc1	D2 antag 37
CCn1c(=O)cc(SCC(=O)NCCCN2CCN(c3ccc(F)cc3)CC2)c2ccccc21	D2 antag 66
Cc1cc(C)cc(Nc2cc(=O)n(C3CCCCC3)c(=O)[nH]2)c1	none
COc1ccc(OC)c(NC(=O)CCN2CCN(c3ccccc3OC)CC2)c1	D2 antag 72
CCCCN(C(=O)CC1CCCCC1)c1c(N)n(CCCC)c(=O)[nH]c1=O	none (no result: D2 PAM-1, D2 ag-1, D2 antag)
CC1=CC(C)(C)N(C(=O)CN2C(=O)CCC2=O)c2ccc(C)cc21	D2 antag 30
CCCS(=O)(=O)NC(=O)C1(C)CCCN(C(=O)COc2ccc(Cl)cc2Cl)C1 (stereo not drawn)	none (no result: D2 PAM-1, D2 ag-1, D2 antag)
CCCCNC(=O)NS(=O)(=O)c1ccc(C)cc1	D2 antag 33.2
CN(C)c1ccc(S(=O)(=O)NCC(=O)NCCC2=CCCCC2)cc1[N+](=O)[O-]	D2 antag 31
COc1cccc(C(=O)NCC(c2ccc(N(C)C)cc2)N2CCc3ccccc32)c1 (stereo not drawn)	none (no result: D2 antag, D2 PAM-2, D2 ag-2)
CCn1c(=O)n(CC)c2cc(N3CCCCC3)c(NC(=O)Nc3cc(Cl)ccc3OC)cc21	none (no result: D2 antag, D2 PAM-2, D2 ag-2)
COc1ccc(N2CCN(C(=O)Nc3ccc(S(=O)(=O)N(C)C)cc3)CC2)cc1	D2 antag 41.1
Cc1cc(C)c(Cn2c3ccccc3c3cnn(CC(=O)NC4CCC(C)CC4)c(=O)c32)c(C)c1 (stereo not drawn)	none (no result: D2 antag, D2 PAM-2, D2 ag-2)
COc1ccc(-c2cc(C3CCN(Cc4cccc(C(F)(F)F)c4)CC3)[nH]n2)cc1	D2 antag 59
CCSc1ncc(Cl)c(C(=O)N(Cc2ccc(N(C)C)cc2)Cc2ccco2)n1	none (no result: D2 PAM-1, D2 antag, D2 PAM-2, D2 ag-2)
CCn1c(SCC(=O)NCc2ccc3c(c2)OCO3)nnc1-c1c[nH]c2ccccc12	D2 PAM-1 34.3
Cn1c(CN2CCOCC2)c(C#N)c2ccccc21	none
Cc1nc(=O)c(-c2ccccc2)c(C)n1-c1cccc(C(=O)O)c1	D2 antag 31
Cc1cc(C)c2c(=O)n(CC(=O)NCCCN3CCOCC3)sc2n1	none
Cc1nc2nc[nH]n2c(=O)c1NS(=O)(=O)c1ccc(Br)cc1	none (no result: D2 ag-1, D2 antag, D2 PAM-2, D2 ag-2)
Cc1cc(N2CCCC2)nc(-c2ccccc2O)n1	none
Cn1c(Cn2c(=O)sc3ccccc32)nnc1SCC(=O)NCc1ccco1	none
CC12CCC(C(=O)N3CCN(c4ccccc4)CC3)(CC1=O)C2(C)C (stereo not drawn)	none
Cc1ccc(C(=O)c2cn(Cc3cccc(C)c3)c3nc(C)ccc3c2=O)cc1	none (no result: D2 antag, D2 PAM-2, D2 ag-2)
